About 1,400 (4.5%) of roughly 31,000 sequences were called active. This excerpt belongs to a sample that is enriched for actives. Unmarked numbers belong to inactive results.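 How the source made its calls: active means median seed-adjusted z-score above 1 or below -1; inactive means the rest.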
test: Novel Modifiers of Survival Motor Neuron (SMN) Protein: Gene Identification via Genome-wide siRNA Screen; details: HEK293T SMN2-luciferase reporter, siRNA knockdown, 72 h; actives lie on both sides;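 further: luminescence tracks full-length SMN protein made from the SMN2 reporter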
Procedure, shortened: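 Each of three siRNAs per gene is reverse-transfected (1 pmol) into reporter HEK293T cells whose luciferase output tracks SMN protein level. After 72 h culture, ONE-Glo luminescence is control-normalized, log10-transformed and MAD-standardized; Common Seed Analysis deprioritizes seed-driven hits.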

| Sequence | median seed-adjusted z-score |
| --- | --- |
| CUUGGAUGAUGGCAAGACATT against TCEB2 | 1.28 (active) |
| AGUUUGAUGUUAUCAAUCUTT against PRKAG1 | 0.431 |
| GGGCUGGAAUUACUAUGGATT against CCNH | -0.659 |
| AGCUCAUAGCUGACCCAGATT against ZC3H3 | -0.622 |
| GGCUAGCUGAUAUCAGUUUTT against DDX31 | 0.0144 |
| GAAGAGCUCUUAGAGUGUATT against BCAT1 | -0.604 |
| GCACAUCAAGUUCUAUACATT against SLCO2A1 | -0.0778 |
| AGGUCAUUGCUGAGAAGUATT against FMNL1 | -0.3 |
| AGACCAUAACUACUCACUATT against KDELR3 | 0.476 |
| GCACUUUACCAUUAGACAATT against LDB2 | -0.0847 |
| GGAACUCUUUGCUGAAUUUTT against THOC4 | -1.54 (active) |
| GGACAUUUCAUGAGUCAUUTT against 8-Mar | -0.106 |
| AGAUGUACAUCCUCGUGCATT against ELFN2 | -0.0888 |
| CAAUAAGACUGAGUUAUUATT against ETNK1 | 0.299 |
| GACUCAAUGGUUUGCAUUATT against CTDP1 | -2.29 (active) |
| CAGUGAGGCUGUUCUCGAATT against LIMCH1 | 0.125 |
| GAUUAGAUCUAAACAAUCUTT against TTRAP | -0.33 |
| CAGAUGCAGCACUCACUUUTT against MMP17 | -0.653 |
| CACUCAACAUUACAGAUUUTT against ZNF514 | 0.125 |
| GCACCUUCGUCCUCAACUUTT against PROC | -0.228 |
| GCAUCACCCAAGUAGUUAUTT against SFXN2 | 0.365 |
| CCGGAGAAGUUCAACAGCATT against DGKA | -1.36 (active) |
| GCAAAUACGUGUAGACCUATT against EXOSC9 | -0.00796 |
| CGGCCUAACUUUCAAGACATT against SDK2 | 0.908 |
| CGCACACGUAGAGACCUUATT against PNN | 1.29 (active) |
| CGGAAAAUCAGCAACAUCATT against EPS8L2 | -0.497 |
| CGGCAGACACUGAACAUCATT against SLC6A18 | 0.148 |

| Sequence | median seed-adjusted z-score |
| --- | --- |
| ACAAGUUCUUGGAGCCUUATT against ATP1B2 | -0.185 |
| CAGAUGAAAUACUACUUCUTT against ARD1A | -1.05 (active) |
| CUUGCAAUGUCGAAGCUUATT against CDH8 | 0.169 |
| AAGAGAUUUUUGUAACUGATT against BCL2L14 | -0.859 |
| GCAAGACAACCAUUCUGUATT against ARF4 | 0.346 |
| GGACCAUUGGUGAUGAGAATT against CD36 | -0.000845 |
| CCAUGCUGGAGAUCAAGAATT against PRKAG3 | -1.03 (active) |
| GAAGAGCCGUAUGAUCGAATT against ZNF432 | -0.124 |
| AGAGUGUGCCGGUUACCCATT against CD8B | 0.174 |
| CAUUCACGAUCUUCCCGUATT against MYO16 | -0.072 |
| GAUUGAUAGAGACAAUUCATT against RNGTT | -1.55 (active) |
| AGCUGAUGUUCGAGCAGUATT against ACTL6B | 0.0703 |
| GCCCUGAAGAUAUCGUGAATT against PARVG | 0.321 |
| GCACUAAGAGUGACGUGUATT against PSKH1 | -2.03 (active) |
| CCUACCAUCUUGUCCCUAATT against SLC7A6 | -0.0877 |
| CCUUGAUCAUCGACAUUCUTT against GIT1 | -0.307 |
| GAUCGAUUCAUACCAUAUATT against MCM8 | 0.279 |
| CCUCAUUGAUAACACUAAATT against GBP2 | -0.263 |
| AGGUCAGGGUUACAGCUUUTT against MPP2 | 0.0496 |
| GGACCUACGUUGCAGUUCATT against SUZ12 | -1.65 (active) |
| GAAUGUCCCUGCUCCACAATT against SNAI1 | 0.0196 |
| CAACUUCUAUAGUCGAAUATT against TXNDC3 | -0.649 |
| GAGAUUGGGUGGAAGAGAATT against FOXD2 | -0.0853 |
| CACUGACACUUACAAUGAATT against UGT3A1 | 0.864 |
| GGAACACCUUUAGUCAUGATT against ZNF790 | 0.245 |
| GGCCUAUGCUAAUCAUUCUTT against FANCA | 0.418 |
| GCCUGACCCGUGAGACAAATT against THY1 | -1.1 (active) |

Source: PubChem BioAssay AID1347426 (Functional Genomics Laboratory (NCATS/FGL), 2020)
